# Measurements from the supplement of paper PMC8728848.
# Shown is part of a subset that was picked to be rich in the strongest signals.
# How the values were obtained:
# Test in all cases: glycan array binding signal (z-score within array); higher = stronger binding
# Conditions in all cases: glycan notation: IUPAC condensed, linker removed
# [1] = molecular target: Fuc(a1-2)Gal6S(b1-3)GlcNAc6S
# Outline: (§1)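 The binding signal is a Z-score computed within each array and averaged over linkers. Arrays of the same protein sequence at different concentrations or buffers were also averaged together. Data originate from 3228 arrays in the Consortium for Functional Glycomics database, kept only where the protein sequence was available.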
# [2] = molecular target: Fuc(a1-2)[Gal(a1-3)]Gal(b1-3)GlcNAc(b1-2)Man(a1-3)[Fuc(a1-2)[Gal(a1-3)]Gal(b1-3)GlcNAc(b1-2)Man(a1-6)]Man(b1-4)GlcNAc(b1-4)[Fuc(a1-6)]GlcNAc
# Outline: as §1
# [3] = molecular target: Fuc(a1-2)[GalNAc(a1-3)]Gal(b1-4)[Fuc(a1-3)]GlcNAc(b1-3)GalNAc
# Outline: as §1
# [4] = molecular target: Fuc(a1-3)[Gal(b1-4)]GlcNAc
# Outline: as §1
# [5] = molecular target: Fuc(a1-3)[Gal(b1-4)]GlcNAc(b1-3)Gal(b1-4)[Fuc(a1-3)]GlcNAc
# Outline: as §1
# [6] = molecular target: Fuc(a1-3)[Gal(b1-4)]GlcNAc(b1-3)Gal(b1-4)[Fuc(a1-3)]GlcNAc(b1-3)Gal(b1-4)[Fuc(a1-3)]GlcNAc
# Outline: as §1
# [7] = molecular target: Gal(a1-4)Gal(b1-4)GlcNAc(b1-2)Man(a1-3)[Gal(a1-4)Gal(b1-4)GlcNAc(b1-2)Man(a1-6)]Man(b1-4)GlcNAc(b1-4)GlcNAc
# Outline: as §1
# [8] = molecular target: Gal(b1-2)Gal
# Outline: as §1
# [9] = molecular target: Gal(b1-3)[Fuc(a1-4)]GlcNAc(b1-6)GalNAc
# Outline: as §1
# [10] = molecular target: Gal(b1-3)[Neu5Ac(a2-6)]GalNAc
# Outline: as §1
# [11] = molecular target: Gal(b1-4)GlcNAc(b1-2)Man(a1-3)[Gal(b1-4)GlcNAc(b1-2)Man(a1-6)]Man(b1-4)GlcNAc(b1-4)[Fuc(a1-6)]GlcNAc
# Outline: as §1
# [12] = molecular target: Gal(b1-4)GlcNAc(b1-2)Man(a1-6)[Man(a1-3)]Man(b1-4)GlcNAc(b1-4)GlcNAc
# Outline: as §1
# [13] = molecular target: Gal(b1-4)GlcNAc(b1-3)Gal(b1-4)GlcNAc
# Outline: as §1
# [14] = molecular target: Gal(b1-4)GlcNAc(b1-3)Gal(b1-4)GlcNAc(b1-3)Gal(b1-4)GlcNAc(b1-3)Gal(b1-4)GlcNAc(b1-3)Gal(b1-4)GlcNAc(b1-2)Man(a1-3)[Gal(b1-4)GlcNAc(b1-3)Gal(b1-4)GlcNAc(b1-3)Gal(b1-4)GlcNAc(b1-3)Gal(b1-4)GlcNAc(b1-3)Gal(b1-4)GlcNAc(b1-2)Man(a1-6)]Man(b1-4)GlcNAc(b1-4)GlcNAc
# Outline: as §1
# [15] = molecular target: Gal(b1-4)GlcNAc(b1-3)Gal(b1-4)GlcNAc(b1-3)Gal(b1-4)GlcNAc(b1-3)Gal(b1-4)GlcNAc(b1-3)Gal(b1-4)GlcNAc(b1-2)Man(a1-3)[Gal(b1-4)GlcNAc(b1-3)Gal(b1-4)GlcNAc(b1-3)Gal(b1-4)GlcNAc(b1-3)Gal(b1-4)GlcNAc(b1-3)Gal(b1-4)GlcNAc(b1-2)Man(a1-6)]Man(b1-4)GlcNAc(b1-4)[Fuc(a1-6)]GlcNAc
# Outline: as §1
# [16] = molecular target: Gal(b1-4)GlcNAc(b1-3)Gal(b1-4)GlcNAc(b1-3)Gal(b1-4)GlcNAc(b1-3)Gal(b1-4)GlcNAc(b1-3)Gal(b1-4)GlcNAc(b1-3)Gal(b1-4)GlcNAc(b1-2)Man(a1-3)[Gal(b1-4)GlcNAc(b1-3)Gal(b1-4)GlcNAc(b1-3)Gal(b1-4)GlcNAc(b1-3)Gal(b1-4)GlcNAc(b1-3)Gal(b1-4)GlcNAc(b1-3)Gal(b1-4)GlcNAc(b1-2)Man(a1-6)]Man(b1-4)GlcNAc(b1-4)GlcNAc
# Outline: as §1
# [17] = molecular target: Gal(b1-4)GlcNAc(b1-3)[GlcNAc(b1-6)]Gal(b1-4)GlcNAc
# Outline: as §1
# [18] = molecular target: Gal3S6S(b1-4)GlcNAc6S
# Outline: as §1
# [19] = molecular target: Gal4S6S(b1-4)GlcNAc
# Outline: as §1
# [20] = molecular target: Gal6S(b1-3)GlcNAc6S
# Outline: as §1
# [21] = molecular target: GalNAc(b1-4)GlcNAc6S
# Outline: as §1
# [22] = molecular target: GlcA(b1-3)Gal
# Outline: as §1
# [23] = molecular target: GlcNAc(b1-2)Man(a1-3)[GlcNAc(b1-4)][GlcNAc(b1-2)Man(a1-6)]Man(b1-4)GlcNAc(b1-4)GlcNAc
# Outline: as §1
# [24] = molecular target: GlcNAc(b1-3)Gal(b1-4)GlcNAc
# Outline: as §1
# [25] = molecular target: GlcNAc(b1-3)Gal(b1-4)GlcNAc(b1-3)Gal(b1-4)GlcNAc(b1-2)Man(a1-3)[GlcNAc(b1-3)Gal(b1-4)GlcNAc(b1-3)Gal(b1-4)GlcNAc(b1-2)Man(a1-6)]Man(b1-4)GlcNAc(b1-4)GlcNAc
# Outline: as §1
# [26] = molecular target: GlcNAc(b1-3)Gal(b1-4)GlcNAc(b1-3)Gal(b1-4)GlcNAc(b1-3)Gal(b1-4)GlcNAc(b1-2)[GlcNAc(b1-3)Gal(b1-4)GlcNAc(b1-3)Gal(b1-4)GlcNAc(b1-3)Gal(b1-4)GlcNAc(b1-6)]Man(a1-6)[GlcNAc(b1-3)Gal(b1-4)GlcNAc(b1-3)Gal(b1-4)GlcNAc(b1-3)Gal(b1-4)GlcNAc(b1-2)Man(a1-3)]Man(b1-4)GlcNAc(b1-4)[Fuc(a1-6)]GlcNAc
# Outline: as §1
# [27] = molecular target: GlcNAc(b1-3)Gal(b1-4)GlcNAc(b1-3)Gal(b1-4)GlcNAc(b1-3)Gal(b1-4)GlcNAc(b1-3)Gal(b1-4)GlcNAc(b1-2)Man(a1-3)[GlcNAc(b1-3)Gal(b1-4)GlcNAc(b1-3)Gal(b1-4)GlcNAc(b1-3)Gal(b1-4)GlcNAc(b1-3)Gal(b1-4)GlcNAc(b1-2)Man(a1-6)]Man(b1-4)GlcNAc(b1-4)[Fuc(a1-6)]GlcNAc
# Outline: as §1
# [28] = molecular target: Man(a1-2)Man(a1-6)[Man(a1-3)]Man(a1-6)[Man(a1-2)Man(a1-2)Man(a1-3)]Man(b1-4)GlcNAc(b1-4)GlcNAc
# Outline: as §1
# [29] = molecular target: Man(a1-3)[Man(a1-6)]Man
# Outline: as §1
# [30] = molecular target: Man(a1-3)[Man(a1-6)]Man(b1-4)GlcNAc(b1-4)GlcNAc
# Outline: as §1
# [31] = molecular target: Neu5Ac(a2-3)Gal(b1-3)GlcNAc(b1-2)[Neu5Ac(a2-3)Gal(b1-3)GlcNAc(b1-4)]Man(a1-6)[Neu5Ac(a2-3)Gal(b1-3)GlcNAc(b1-2)Man(a1-3)]Man(b1-4)GlcNAc(b1-4)GlcNAc
# Outline: as §1
# [32] = molecular target: Neu5Ac(a2-3)Gal(b1-3)[Neu5Ac(a2-6)]GalNAc
# Outline: as §1
# [33] = molecular target: Neu5Ac(a2-3)Gal(b1-4)GlcNAc(b1-3)Gal
# Outline: as §1
# [34] = molecular target: Neu5Ac(a2-3)Gal6S(b1-4)GlcNAc
# Outline: as §1
# [35] = molecular target: Neu5Ac(a2-6)Gal(b1-4)GlcNAc(b1-3)Gal(b1-4)GlcNAc(b1-2)Man(a1-3)[Neu5Ac(a2-6)Gal(b1-4)GlcNAc(b1-3)Gal(b1-4)GlcNAc(b1-2)Man(a1-6)]GalNAc
# Outline: as §1
# [36] = molecular target: Neu5Ac(a2-6)Gal(b1-4)GlcNAc6S
# Outline: as §1
# [37] = molecular target: Neu5Gc(a2-3)Gal(b1-4)GlcNAc(b1-3)Gal(b1-4)GlcNAc(b1-2)Man(a1-3)[Neu5Gc(a2-3)Gal(b1-4)GlcNAc(b1-3)Gal(b1-4)GlcNAc(b1-2)Man(a1-6)]Man(b1-4)GlcNAc(b1-4)GlcNAc
# Outline: as §1
# [38] = molecular target: Neu5Gc(b2-6)Gal(b1-4)GlcNAc
# Outline: as §1
binder,measurement,setting,value
MUB70 (Lactobacillus reuteri) (protein) CVHVQYIDGETDQMLRQDDLDGYTDETIPYSTAEGIKKFEGDGYELFKDNFPAGEKFDNDDTNDQFYTVIF,glycan array binding signal (z-score),[1],2.39
same,glycan array binding signal (z-score),[2],-0.317
same,glycan array binding signal (z-score),[3],-0.274
same,glycan array binding signal (z-score),[4],-0.273
same,glycan array binding signal (z-score),[5],-0.143
same,glycan array binding signal (z-score),[6],-0.805
same,glycan array binding signal (z-score),[7],0.445
same,glycan array binding signal (z-score),[8],2.16
same,glycan array binding signal (z-score),[9],-0.459
same,glycan array binding signal (z-score),[10],0.618
same,glycan array binding signal (z-score),[11],-0.056
same,glycan array binding signal (z-score),[12],0.734
same,glycan array binding signal (z-score),[13],-0.399
same,glycan array binding signal (z-score),[14],0.479
same,glycan array binding signal (z-score),[15],2.07
same,glycan array binding signal (z-score),[16],2.37
same,glycan array binding signal (z-score),[17],-0.071
same,glycan array binding signal (z-score),[18],3.78
same,glycan array binding signal (z-score),[19],1.99
same,glycan array binding signal (z-score),[20],4.49
same,glycan array binding signal (z-score),[21],0.276
same,glycan array binding signal (z-score),[22],-0.592
same,glycan array binding signal (z-score),[23],0.036
same,glycan array binding signal (z-score),[24],-0.453
same,glycan array binding signal (z-score),[25],2.17
same,glycan array binding signal (z-score),[26],0.94
same,glycan array binding signal (z-score),[27],0.523
same,glycan array binding signal (z-score),[28],0.042
same,glycan array binding signal (z-score),[29],-0.052
same,glycan array binding signal (z-score),[30],-0.322
same,glycan array binding signal (z-score),[31],6.11
same,glycan array binding signal (z-score),[32],1.18
same,glycan array binding signal (z-score),[33],0.155
same,glycan array binding signal (z-score),[34],-0.909
same,glycan array binding signal (z-score),[35],0.348
same,glycan array binding signal (z-score),[36],2.67
same,glycan array binding signal (z-score),[37],1.95
same,glycan array binding signal (z-score),[38],0.109
